Data as given in ChEMBL document CHEMBL1961873, “Compounds: GSK PKIS; Assays: Nanosyn kinase panel” (2012).
Several values for one entry are separate records, joined by “and”; a condition that tells them apart may be missing. Equal entries are not always repeated.

Assays:
[1] = molecular target: Rho-associated protein kinase 1 (Homo sapiens) (UniProt Q13464); conditions: at 1 µM;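 note: reported values are mean percent inhibition of ROCK1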
[2] = molecular target: Rho-associated protein kinase 2 (Homo sapiens) (UniProt O75116); conditions: at 0.1 µM
[3] = molecular target: Rho-associated protein kinase 2 (Homo sapiens) (UniProt O75116); conditions: at 1 µM
[4] = molecular target: Ribosomal protein S6 kinase alpha-1 (Homo sapiens) (UniProt Q15418); conditions: at 0.1 µM
[5] = molecular target: Ribosomal protein S6 kinase alpha-1 (Homo sapiens) (UniProt Q15418); conditions: at 1 µM
[6] = molecular target: Ribosomal protein S6 kinase alpha-3 (Homo sapiens) (UniProt P51812); conditions: at 0.1 µM
[7] = molecular target: Ribosomal protein S6 kinase alpha-3 (Homo sapiens) (UniProt P51812); conditions: at 1 µM
[8] = molecular target: Ribosomal protein S6 kinase alpha-2 (Homo sapiens) (UniProt Q15349); conditions: at 0.1 µM
[9] = molecular target: Ribosomal protein S6 kinase alpha-2 (Homo sapiens) (UniProt Q15349); conditions: at 1 µM
[10] = molecular target: Ribosomal protein S6 kinase alpha-6 (Homo sapiens) (UniProt Q9UK32); conditions: at 0.1 µM
[11] = molecular target: Ribosomal protein S6 kinase alpha-6 (Homo sapiens) (UniProt Q9UK32); conditions: at 1 µM
[12] = molecular target: T1, Serine/threonine-protein kinase Sgk1 (Homo sapiens) (UniProt O00141); conditions: at 0.1 µM
T1 sequence (whole entry): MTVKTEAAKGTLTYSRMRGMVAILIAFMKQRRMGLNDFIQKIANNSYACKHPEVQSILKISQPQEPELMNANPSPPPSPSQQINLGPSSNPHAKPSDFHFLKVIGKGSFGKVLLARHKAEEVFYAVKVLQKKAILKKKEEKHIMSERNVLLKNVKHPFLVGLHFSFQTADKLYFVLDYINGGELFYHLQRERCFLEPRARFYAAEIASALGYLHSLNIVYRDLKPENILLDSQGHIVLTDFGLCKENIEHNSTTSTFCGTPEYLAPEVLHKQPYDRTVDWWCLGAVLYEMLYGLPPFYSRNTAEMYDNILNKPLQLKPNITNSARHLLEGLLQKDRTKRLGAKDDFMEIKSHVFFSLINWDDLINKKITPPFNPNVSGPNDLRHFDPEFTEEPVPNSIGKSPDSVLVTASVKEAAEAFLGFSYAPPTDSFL

[13] = molecular target: T1, Serine/threonine-protein kinase Sgk1 (Homo sapiens); conditions: at 1 µM
[14] = molecular target: T2, Serine/threonine-protein kinase Sgk2 (Homo sapiens) (UniProt Q9HBY8); conditions: at 0.1 µM
T2 sequence (whole entry): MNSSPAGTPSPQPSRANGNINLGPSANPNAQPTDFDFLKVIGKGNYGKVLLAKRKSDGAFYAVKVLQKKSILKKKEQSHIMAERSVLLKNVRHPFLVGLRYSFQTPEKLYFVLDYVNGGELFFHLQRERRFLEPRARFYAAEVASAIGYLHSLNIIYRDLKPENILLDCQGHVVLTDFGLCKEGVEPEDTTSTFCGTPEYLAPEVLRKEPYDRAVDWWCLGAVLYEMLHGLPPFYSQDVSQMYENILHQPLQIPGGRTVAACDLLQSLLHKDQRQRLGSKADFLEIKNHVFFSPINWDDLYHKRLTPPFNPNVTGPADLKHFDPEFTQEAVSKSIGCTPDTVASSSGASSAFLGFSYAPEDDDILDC

[15] = molecular target: T2, Serine/threonine-protein kinase Sgk2 (Homo sapiens); conditions: at 1 µM
[16] = molecular target: T3, Serine/threonine-protein kinase Sgk3 (Homo sapiens) (UniProt Q96BR1); conditions: at 0.1 µM
T3 sequence (whole entry): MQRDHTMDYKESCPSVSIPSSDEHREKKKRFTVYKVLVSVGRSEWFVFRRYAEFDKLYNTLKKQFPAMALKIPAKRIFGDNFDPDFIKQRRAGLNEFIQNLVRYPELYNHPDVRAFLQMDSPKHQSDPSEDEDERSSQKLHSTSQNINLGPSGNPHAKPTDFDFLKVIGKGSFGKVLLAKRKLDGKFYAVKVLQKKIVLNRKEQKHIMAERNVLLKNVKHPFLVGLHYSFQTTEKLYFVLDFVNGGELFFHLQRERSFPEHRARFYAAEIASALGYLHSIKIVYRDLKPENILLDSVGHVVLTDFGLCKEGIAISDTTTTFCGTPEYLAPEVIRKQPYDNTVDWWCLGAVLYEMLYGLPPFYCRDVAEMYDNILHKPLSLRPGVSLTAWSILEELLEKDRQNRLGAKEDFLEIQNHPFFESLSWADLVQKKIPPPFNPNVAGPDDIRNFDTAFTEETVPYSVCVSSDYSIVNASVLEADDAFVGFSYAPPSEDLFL

[17] = molecular target: T3, Serine/threonine-protein kinase Sgk3 (Homo sapiens); conditions: at 1 µM
[18] = molecular target: 5'-AMP-activated protein kinase catalytic subunit alpha-1 (Homo sapiens) (UniProt Q13131); conditions: at 0.1 µM
[19] = molecular target: 5'-AMP-activated protein kinase catalytic subunit alpha-1 (Homo sapiens) (UniProt Q13131); conditions: at 1 µM
[20] = molecular target: 5'-AMP-activated protein kinase catalytic subunit alpha-2 (Homo sapiens) (UniProt P54646); conditions: at 0.1 µM;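 note: mean inhibition measured on the AMPK complex of alpha2, beta1 and gamma1 subunits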
Sequence of 5'-AMP-activated protein kinase catalytic subunit alpha-2 (Homo sapiens) (P54646 whole entry, looked up): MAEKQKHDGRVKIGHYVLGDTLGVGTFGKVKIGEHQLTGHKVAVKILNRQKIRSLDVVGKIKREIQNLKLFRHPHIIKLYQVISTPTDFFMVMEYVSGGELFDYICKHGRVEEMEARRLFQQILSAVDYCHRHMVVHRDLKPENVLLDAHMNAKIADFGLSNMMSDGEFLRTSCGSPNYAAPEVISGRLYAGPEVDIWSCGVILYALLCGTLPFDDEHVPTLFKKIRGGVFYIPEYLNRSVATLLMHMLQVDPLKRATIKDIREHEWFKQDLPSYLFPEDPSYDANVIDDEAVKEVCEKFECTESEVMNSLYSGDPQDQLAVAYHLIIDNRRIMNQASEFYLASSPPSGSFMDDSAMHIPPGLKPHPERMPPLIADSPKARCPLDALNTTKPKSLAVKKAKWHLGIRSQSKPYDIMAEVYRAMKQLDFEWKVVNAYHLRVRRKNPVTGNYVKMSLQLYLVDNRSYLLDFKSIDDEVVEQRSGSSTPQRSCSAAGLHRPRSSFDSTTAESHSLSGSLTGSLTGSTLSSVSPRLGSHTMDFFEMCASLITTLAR

Sequence of Ribosomal protein S6 kinase alpha-6 (Homo sapiens) (Q9UK32 whole entry): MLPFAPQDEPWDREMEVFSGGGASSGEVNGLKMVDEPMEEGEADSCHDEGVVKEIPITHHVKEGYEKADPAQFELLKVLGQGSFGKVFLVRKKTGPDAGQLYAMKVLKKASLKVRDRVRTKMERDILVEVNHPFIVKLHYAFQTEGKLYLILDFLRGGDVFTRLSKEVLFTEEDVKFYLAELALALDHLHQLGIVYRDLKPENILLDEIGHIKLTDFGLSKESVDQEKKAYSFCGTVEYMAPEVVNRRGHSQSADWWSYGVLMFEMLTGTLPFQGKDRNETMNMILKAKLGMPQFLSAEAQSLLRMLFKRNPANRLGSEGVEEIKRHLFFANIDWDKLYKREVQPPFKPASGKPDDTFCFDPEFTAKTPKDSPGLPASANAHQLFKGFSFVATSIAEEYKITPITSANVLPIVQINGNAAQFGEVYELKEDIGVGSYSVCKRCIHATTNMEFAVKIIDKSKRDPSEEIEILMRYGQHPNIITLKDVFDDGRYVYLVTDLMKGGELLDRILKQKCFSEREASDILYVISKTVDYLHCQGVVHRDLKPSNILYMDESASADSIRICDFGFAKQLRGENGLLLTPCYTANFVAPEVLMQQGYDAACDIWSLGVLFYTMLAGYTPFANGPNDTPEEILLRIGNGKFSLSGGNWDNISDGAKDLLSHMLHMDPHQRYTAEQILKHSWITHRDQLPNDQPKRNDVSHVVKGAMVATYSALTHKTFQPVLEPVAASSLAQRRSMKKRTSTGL
Sequence of Rho-associated protein kinase 2 (Homo sapiens) (O75116 whole entry, looked up): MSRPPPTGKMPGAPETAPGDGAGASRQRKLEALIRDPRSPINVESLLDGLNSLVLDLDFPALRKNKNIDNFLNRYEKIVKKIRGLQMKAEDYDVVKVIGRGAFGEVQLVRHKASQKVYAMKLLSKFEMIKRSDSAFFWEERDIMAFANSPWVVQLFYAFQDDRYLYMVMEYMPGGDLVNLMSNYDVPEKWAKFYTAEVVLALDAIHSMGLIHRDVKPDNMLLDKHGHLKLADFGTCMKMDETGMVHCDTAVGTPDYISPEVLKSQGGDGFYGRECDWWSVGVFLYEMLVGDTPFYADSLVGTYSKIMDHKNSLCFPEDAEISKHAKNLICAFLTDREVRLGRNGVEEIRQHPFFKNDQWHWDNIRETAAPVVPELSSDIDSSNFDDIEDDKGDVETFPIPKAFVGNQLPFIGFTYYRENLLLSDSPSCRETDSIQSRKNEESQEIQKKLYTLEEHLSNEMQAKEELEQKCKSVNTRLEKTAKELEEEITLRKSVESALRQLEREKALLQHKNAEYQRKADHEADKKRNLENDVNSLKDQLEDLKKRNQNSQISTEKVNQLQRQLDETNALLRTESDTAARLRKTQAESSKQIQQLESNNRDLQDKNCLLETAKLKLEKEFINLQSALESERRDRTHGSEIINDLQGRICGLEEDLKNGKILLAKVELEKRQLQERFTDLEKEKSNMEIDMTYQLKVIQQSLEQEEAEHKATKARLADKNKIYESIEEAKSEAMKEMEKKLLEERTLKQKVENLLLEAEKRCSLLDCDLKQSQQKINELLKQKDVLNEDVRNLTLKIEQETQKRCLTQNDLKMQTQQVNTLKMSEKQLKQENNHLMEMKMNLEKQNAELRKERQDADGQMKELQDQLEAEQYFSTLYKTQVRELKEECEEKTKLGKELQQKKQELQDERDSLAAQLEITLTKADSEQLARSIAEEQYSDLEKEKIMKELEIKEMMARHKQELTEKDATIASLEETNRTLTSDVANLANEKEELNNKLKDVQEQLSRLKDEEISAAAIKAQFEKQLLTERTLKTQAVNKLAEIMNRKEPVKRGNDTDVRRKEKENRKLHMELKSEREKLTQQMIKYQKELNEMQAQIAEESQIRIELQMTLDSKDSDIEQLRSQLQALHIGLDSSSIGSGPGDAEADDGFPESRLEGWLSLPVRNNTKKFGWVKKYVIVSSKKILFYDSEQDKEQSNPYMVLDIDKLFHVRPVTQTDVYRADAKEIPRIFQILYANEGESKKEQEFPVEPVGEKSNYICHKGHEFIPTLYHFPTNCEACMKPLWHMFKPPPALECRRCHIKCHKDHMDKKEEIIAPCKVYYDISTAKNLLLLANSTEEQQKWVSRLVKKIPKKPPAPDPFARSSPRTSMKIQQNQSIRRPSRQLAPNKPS
Sequence of Ribosomal protein S6 kinase alpha-2 (Homo sapiens) (Q15349 whole entry): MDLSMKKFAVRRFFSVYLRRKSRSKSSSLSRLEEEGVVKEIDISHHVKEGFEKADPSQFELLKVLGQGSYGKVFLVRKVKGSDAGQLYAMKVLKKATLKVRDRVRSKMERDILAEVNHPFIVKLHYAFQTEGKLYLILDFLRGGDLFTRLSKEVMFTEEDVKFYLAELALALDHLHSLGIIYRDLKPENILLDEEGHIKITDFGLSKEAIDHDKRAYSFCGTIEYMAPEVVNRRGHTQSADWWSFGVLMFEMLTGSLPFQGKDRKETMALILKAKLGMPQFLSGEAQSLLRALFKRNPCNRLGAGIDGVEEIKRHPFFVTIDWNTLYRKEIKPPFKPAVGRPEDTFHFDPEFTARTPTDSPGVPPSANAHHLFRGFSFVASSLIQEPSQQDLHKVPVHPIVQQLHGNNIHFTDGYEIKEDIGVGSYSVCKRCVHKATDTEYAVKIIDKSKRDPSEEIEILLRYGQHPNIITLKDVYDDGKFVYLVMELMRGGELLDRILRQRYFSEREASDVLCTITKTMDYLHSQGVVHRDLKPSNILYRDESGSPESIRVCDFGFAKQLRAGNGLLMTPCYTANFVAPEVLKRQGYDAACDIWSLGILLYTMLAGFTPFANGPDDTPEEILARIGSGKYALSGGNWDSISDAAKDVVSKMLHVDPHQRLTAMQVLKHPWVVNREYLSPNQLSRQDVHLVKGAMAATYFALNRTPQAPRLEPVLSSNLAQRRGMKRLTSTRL
Sequence of Ribosomal protein S6 kinase alpha-3 (Homo sapiens) (P51812 whole entry): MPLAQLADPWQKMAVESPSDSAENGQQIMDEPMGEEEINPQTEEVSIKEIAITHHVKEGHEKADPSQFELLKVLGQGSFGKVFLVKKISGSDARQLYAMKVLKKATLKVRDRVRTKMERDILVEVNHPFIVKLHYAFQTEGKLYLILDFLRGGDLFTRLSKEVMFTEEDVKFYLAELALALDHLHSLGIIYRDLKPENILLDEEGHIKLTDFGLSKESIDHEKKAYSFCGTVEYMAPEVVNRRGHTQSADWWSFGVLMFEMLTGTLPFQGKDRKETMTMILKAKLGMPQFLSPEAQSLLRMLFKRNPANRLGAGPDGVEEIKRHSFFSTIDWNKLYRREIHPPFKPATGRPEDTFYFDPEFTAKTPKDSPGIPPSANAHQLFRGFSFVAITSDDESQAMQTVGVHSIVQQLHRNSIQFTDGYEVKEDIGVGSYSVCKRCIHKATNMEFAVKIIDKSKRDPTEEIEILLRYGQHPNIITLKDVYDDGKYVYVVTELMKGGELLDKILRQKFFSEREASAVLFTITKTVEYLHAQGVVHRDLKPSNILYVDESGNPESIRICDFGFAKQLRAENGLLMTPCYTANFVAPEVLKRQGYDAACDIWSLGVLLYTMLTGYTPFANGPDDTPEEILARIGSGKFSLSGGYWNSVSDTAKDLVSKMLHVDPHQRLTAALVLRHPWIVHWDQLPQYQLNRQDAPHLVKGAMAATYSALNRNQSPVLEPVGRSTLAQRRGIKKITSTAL
Sequence of Ribosomal protein S6 kinase alpha-1 (Homo sapiens) (Q15418 whole entry): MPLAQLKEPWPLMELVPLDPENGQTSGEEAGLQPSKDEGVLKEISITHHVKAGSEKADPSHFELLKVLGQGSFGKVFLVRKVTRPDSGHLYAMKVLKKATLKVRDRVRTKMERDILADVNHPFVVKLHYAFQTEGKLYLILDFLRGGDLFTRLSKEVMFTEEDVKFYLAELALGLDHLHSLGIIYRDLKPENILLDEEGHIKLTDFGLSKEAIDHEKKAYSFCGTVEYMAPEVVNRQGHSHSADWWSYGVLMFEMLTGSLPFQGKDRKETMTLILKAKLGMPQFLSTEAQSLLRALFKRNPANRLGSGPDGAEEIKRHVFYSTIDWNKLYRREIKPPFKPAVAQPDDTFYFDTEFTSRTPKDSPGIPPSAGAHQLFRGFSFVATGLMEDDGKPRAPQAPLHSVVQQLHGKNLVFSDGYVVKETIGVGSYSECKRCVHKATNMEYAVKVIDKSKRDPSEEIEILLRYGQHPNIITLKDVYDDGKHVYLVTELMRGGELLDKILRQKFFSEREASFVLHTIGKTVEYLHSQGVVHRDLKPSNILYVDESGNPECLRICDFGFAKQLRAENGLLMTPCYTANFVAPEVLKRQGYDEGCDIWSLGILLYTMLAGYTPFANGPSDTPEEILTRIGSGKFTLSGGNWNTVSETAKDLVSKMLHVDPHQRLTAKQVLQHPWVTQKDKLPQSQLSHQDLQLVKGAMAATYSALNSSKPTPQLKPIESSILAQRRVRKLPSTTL

SMILES	inhibition [1]	inhibition [2]	inhibition [3]	inhibition [4]	inhibition [5]	inhibition [6]	inhibition [7]	inhibition [8]	inhibition [9]	inhibition [10]	inhibition [11]	inhibition [12]	inhibition [13]	inhibition [14]	inhibition [15]	inhibition [16]	inhibition [17]	inhibition [18]	inhibition [19]	inhibition [20]
CC1(C)CC(n2cnc(-c3ccc(F)cc3)c2-c2ccnc(N)n2)CC(C)(C)N1	1.6%	1.54%	1.8%	1.07%	1.93%	1.45%	2.77%	1.16%	1.53%	0.66%	0.95%	1.68%	5.28%	-3.17%	-3.03%	1.34%	1.32%	0.3%	1.1%	3.69%
CS(=O)(=O)CCNCc1ccoc1-c1ccc2ncnc(Nc3ccc(OCc4ccccc4)cc3)c2c1	-0.69%	-1.1%	0.07%	0.19%	-0.1%	-0.27%	-0.04%	1.27%	1.14%	-0.31%	-0.72%	2.02%	1.39%	2.28%	-3.3%	5.61%	1.1%	-0.71%	-0.55%	0.46%
NS(=O)(=O)c1ccc(N/N=C2\C(=O)Nc3cccc(CCc4ccncc4)c32)cc1	1.51%	0.96%	1.68%	2.2%	1.84%	2.02%	2.03%	2.79%	7.37%	3.11%	7.42%	1.76%	1.65%	3.09%	-0.79%	-1.13%	-0.92%	4.83%	8.26%	3.2%
CS(=O)(=O)Nc1ccc(-c2cc(-c3ccccc3)cc(C(N)=O)c2N)cc1	1.71%	0.41%	1.85%	-1.14%	0.41%	-0.7%	0.45%	-1.55%	0.47%	-1.16%	0.06%	0.87%	2.29%	9.08%	0.51%	0.13%	2.54%	0.7%	1.42%	5.24%
O=C(O[C@H]1CN[C@H](C#Cc2cc3ncnc(Nc4ccc5c(ccn5Cc5cc(F)ccc5F)c4)c3s2)C1)N1CCOCC1	3.4%	2.86%	5.23%	1.53%	1.62%	0.96%	0.89%	3.56%	2.57%	1.53%	2.42%	3.69%	3.13%	4.36%	0.96%	3.53%	3.51%	3.06%	1.13%	3.89%
CN1CCC(C(=O)Nc2n[nH]c3nc(-c4ccc(O)cc4)c(Br)cc23)CC1	2.13% and -0.83%	3.65% and -0.14%	7.61% and 0.92%	2.66% and 0.77%	5.58% and 0.84%	2.78% and 0.04%	6.6% and 1.92%	3.56% and 2.99%	7.9% and 6.17%	2.77% and 0.98%	12.7% and 9.62%	5.12% and 1.94%	10.4% and 4.16%	3.28% and 2.28%	6.79% and 6.21%	1.96% and 6.46%	6.31% and 0.32%	5.11% and 1.11%	18.7% and 10.6%	3.96% and 2.49%
CC1=C(C(=O)Nc2ccc3[nH]ncc3c2)C(c2ccc(F)cc2)N=C(c2ccc(C(F)(F)F)nc2)N1 (stereo not given)	73.2%	35.7%	75%	0.61%	4.49%	-0.02%	2.71%	1.05%	3.76%	0.55%	0.46%	1.43%	2.75%	2.27%	4.47%	4.38%	2.31%	1.92%	8.74%	0.84%
CCn1c(-c2nonc2N)nc2cncc(C(=O)NCCNC)c21	91.6%	80.6%	90.4%	62.3%	88.3%	54.5%	78.7%	25.4%	73.8%	9.72%	37.3%	3.75%	18.1%	2.29%	17.7%	21.3%	66.2%	3.01%	8.23%	2.58%
CN1CCC(n2cnc(-c3ccc(F)cc3)c2-c2ccnc(NCCO)n2)CC1	4.39%	3.23%	8.52%	1.81%	6.04%	0.9%	3.09%	3.09%	4.29%	1.56%	1.96%	3.61%	6.71%	0.04%	5.93%	5.14%	3.95%	2.98%	6.22%	1.25%
COc1cc(Nc2ncc(-c3ccccc3)o2)cc(OC)c1	2.6%	3.77%	-3.98%	1.54%	1.99%	1.01%	2.61%	1.71%	3.57%	0.85%	2.83%	3.1%	4.7%	3.93%	4.37%	3.26%	3%	2.43%	5.67%	2.86%
CCCNc1cccc(-n2ncc3c(N/N=C/c4ccncc4)ncnc32)c1	13.7%	4.97%	28.1%	1.36%	4.72%	1.62%	4.75%	-0.01%	2.43%	0.53%	3.54%	2.34%	13.6%	2.41%	10.9%	3.53%	5.07%	1.8%	3.53%	-1.29%
COc1cccc(Nc2nccc(-c3cnn4ncccc34)n2)c1	6.3%	2.21%	15.4%	0.64%	4.33%	-0.39%	2.48%	-0.61%	2.4%	-1.37%	4.34%	1.84%	9.81%	7.46%	6.98%	-0.45%	2.03%	2.19%	10.9%	-3.44%
CN(C)CCNC(=O)Nc1ccc(N(C)c2ccnc(Nc3ccc(CS(C)(=O)=O)cc3)n2)cc1	19.8%	5.05%	24%	2.03%	2.41%	0.87%	2.03%	2.14%	4.06%	1.56%	3.59%	3.14%	3.11%	0.71%	-2.21%	3.61%	0.64%	2.62%	5.07%	2.24%
